Source: PubChem BioAssay AID1467 (National Center for Advancing Translational Sciences (NCATS), 2008)
In all, about 230,000 compounds went through this assay and fewer than 10 were called active. The call rests on the fitted dose curve; in most records, active means well fitted curve in the direction sought with a large enough effect; inconclusive means small, poorly fitted or top-dose-only effect, or effect the other way, or another doubt; inactive means no such curve, though single readings can be large or run the other way. Only a sample is shown.

What follows are compounds tested against Alpha-galactosidase A (Homo sapiens) (UniProt P06280) (assay: qHTS Assay for Inhibitors of Human alpha-Galactosidase at pH 4.5.). Conditions: purified enzyme, 4-MU-alpha-Gal fluorescence; series mostly up to 105 µM; activity change, negative = inhibition: at the top concentration.
Alpha-galactosidase A (Homo sapiens), sequence (P06280 whole entry, looked up): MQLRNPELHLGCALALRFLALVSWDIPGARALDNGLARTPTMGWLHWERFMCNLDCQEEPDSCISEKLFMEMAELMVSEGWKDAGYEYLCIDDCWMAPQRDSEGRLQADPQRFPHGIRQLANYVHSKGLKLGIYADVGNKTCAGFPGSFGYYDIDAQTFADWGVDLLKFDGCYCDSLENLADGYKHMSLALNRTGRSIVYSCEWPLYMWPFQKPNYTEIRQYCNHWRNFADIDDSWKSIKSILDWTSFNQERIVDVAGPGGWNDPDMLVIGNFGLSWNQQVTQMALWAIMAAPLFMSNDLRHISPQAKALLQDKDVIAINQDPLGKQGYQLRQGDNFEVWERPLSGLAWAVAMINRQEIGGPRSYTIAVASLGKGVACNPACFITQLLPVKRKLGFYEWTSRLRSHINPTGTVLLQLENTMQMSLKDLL
Description: NIH Chemical Genomics Center [NCGC]
NIH Molecular Libraries Probe Production centers Network [MLPCN]
Assay Submitter (PI): Wei Zheng
Alpha-galactosidase is a homodimeric glycoprotein that hydrolyzes the terminal alpha-galactosyl moieties from glycolipids and glycoproteins. Deficiency of this enzyme results in Fabry Disease with progressive accumulation of globotriaosylceramide and other glycosphingolipids in vascular endothelial cells that causes renal failure, myocardial infarction and stroke, and premature death in patients. It has been reported that the improper folding and trafficking of alpha-galactosidase resulting from the genetic mutations may account for a significant numbers of Fabry patients. […] We optimized this alpha-galactosidase assay in 1536-well plate format for identifying the novel small molecule inhibitors with the structures other than the sugar analogs in order to develop the new pharmacological chaperones. Although this assay has the same protocol as PubChem AID 992, this is a separate project and, therefore, is published as a separate assay
NCGC Assay Protocol Summary:
This is a fluorogenic enzyme assay with 4-Methylumbelliferyl alpha-D-galactopyranoside as the substrate and human […] as the enzyme preparation. Upon the hydrolysis of this fluorogenic substrate, the resulting product, […]. 4-Methyllumbelliferone, can be excited at 365 nm and emits at 440 nm. This fluorescence which can be detected by a standard fluorescence plate reader. Data were normalized to the controls for basal activity (without enzyme) and 100% activity (with enzyme). In the AC50 values were determined from concentration-response data modeled with the standard Hill equation.
Assay buffer: 50 mM citric acid (titrated with potassium phosphate to pH 4.5), 0.005% Tween-20, pH 4.5. (pH 4.5 is an optimal condition for this enzyme assay)
1536-well assay protocol for the human alpha-galactosidase:
(1) Add 2 ul/well of enzyme (12 nM final)
(2) Add 23 nL compounds in DMSO solution. The final titration was 0.7 nM to 77 uM.
(3) Add 1 ul of substrate (400 uM final)
(4) Incubate at room temperature for 20 min.
(5) Add 2 ul stop solution (1M NaOH and 1M Glycine mixture, pH 10)
(6) Detect the assay plate in a ViewLux plate reader (PerkinElmer) with Ex=365 nm and Em=440nm.
Keywords: MLSMR, MLPCN, NIH Roadmap, qHTS, NCGC, : Alpha-galactosidase, Fabry Disease, pharmacological chaperone, chaperone therapy
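Further: 0% = full activity with enzyme and -100% = basal without enzyme.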

Activity change, negative = inhibition, inactive:
C=C1c2cccc(OC)c2O[C@H](C(=O)OCC)[C@@H]1CCCCCC -12.3%
C=CCn1c2ccccc2c2nnc(SCc3[nH]c(=O)[nH]c3C(=O)CCCCC(=O)OCC)nc21 6.4%
O=C(COC(=O)CNC(=O)c1ccccc1F)NCC(F)(F)F 2.03%
COC(=O)C1=C(C(=O)OC)[C@@H]2N(C)c3ccccc3[C@@]23C[C@@H](C(=O)OC)N(S(=O)(=O)c2ccc(Br)cc2)C3=N1 -2.66%
O=C(NCCCN1CCOCC1)c1cc2c(s1)CCC2 -4.48%
CCOc1ccc(C2NC(=S)NC3=C2CCc2ccccc23)cc1 (stereo not drawn) -7.19%
COc1cc(OC)c2c(-c3cccc(-c4cccc(N)c4)c3)cc(=O)oc2c1 -6.01%
Cc1ccc(NC(=O)O[C@@H]2C(=O)c3cc(Br)ccc3O[C@H]2c2ccc3c(c2)OCO3)cc1Br -0.736%
CC1=C(C)CC(C(=O)NNC(=O)c2ccccc2O)C(C(=O)O)C1 (stereo not drawn) 8.41%
O=S(=O)(Cc1noc(-c2ccc(OC(F)(F)F)cc2)n1)c1ccc(F)cc1 -3.61%
COc1cc(CNCCN(C)C)ccc1OCc1c(F)cccc1Cl 7.26%
Clc1ccc(-c2csc(-c3ccncc3)n2)cc1 0.359%
CCOc1cc(N2CCOCC2)c(OCC)cc1NC(=O)c1ccc(C)s1 3.82%
NC1CCN(O)C1=O (stereo not drawn) -1.41%
COc1ccc(S(=O)(=O)N(C)C)cc1NC(=O)CSc1ncccn1 -1.38%
O=C(COc1ccccc1)N1CCN=C1SCc1cccc(F)c1 -1.66%
CC(=O)/C(C)=N/O 6.05%
CCO[C@H]1OC(C(=O)N2CCN(Cc3ccccc3)CC2)=C[C@@H](c2cn(C(C)=O)c3ccccc23)[C@@H]1CCCO -8.17%
C=C/C1=C/Cc2ccccc2[C@H](C[N+](=O)[O-])C(C(=O)OC)(C(=O)OC)C1 -2.03%
NNC(=O)c1oc2nc(-c3ccccc3)cc(-c3ccco3)c2c1N -5.28%
S=C(NCCCc1cnc[nH]1)NCCCN(Cc1ccc(Cl)c(Cl)c1)c1ccc(Br)cn1 -6.2%
Cc1cccc([C@H]2[C@@H]3C=CC[C@@H](C)[C@@H]3C(=O)N2Cc2ccccc2)c1 -2.93%
CCN(CCn1cccn1)C(=O)CC1C(=O)NCCN1Cc1cccc(OC)c1OC (stereo not drawn) -3.26%
O=[N+]([O-])c1ccc(N2CCNCC2)cc1NCc1cccnc1 -23.8%
S=C(NNC(=S)NC1CC2C=CC1C2)NC1CC2C=CC1C2 (stereo not drawn) -8.67%
COC(=O)N1C(/C=C/C=C/c2ccc(OC)cc2)=Cc2ccccc2C1CC(C)=O (stereo not drawn) -1.09%
COc1ccc(C(=O)COC(=O)c2nn(C)c(=O)c3ccccc23)c(OC)c1 -26.1%
COc1cccc(NC(=S)NCc2ccco2)c1 -7.84%
Cn1c(SCC(=O)NC2CCCCC2)nnc1-c1ccc(N)cc1 -1.25%
COC(=O)C1=C(C(=O)OC)[C@@H]2N(C)c3ccccc3[C@@]23C[C@@H](C(=O)OC)N(S(=O)(=O)c2cccs2)C3=N1 -0.375%
CN1CCC(=NNC(=O)CN(c2cccc(Cl)c2)S(C)(=O)=O)CC1 -0.661%
NC(=O)CC(NC(=O)Cc1cccc2ccccc12)c1ccc(NCc2cc(F)ccc2F)c([N+](=O)[O-])c1 (stereo not drawn) 10.4%
N#Cc1cccc(CS(=O)(=O)c2nnnn2-c2cc(C(F)(F)F)cc(C(F)(F)F)c2)c1 -8.23%
Cc1cc(C(=O)COC(=O)CNC(=O)c2ccc(F)cc2)c(C)n1Cc1ccco1 1.82%
OCCC1CN(Cc2ccc3nsnc3c2)CCN1C1CCCCC1 (stereo not drawn) -12.3%
Cc1cc(C)cc(N(CC(=O)NCCSCc2ccco2)S(C)(=O)=O)c1 0.74%
CC1CCN(c2c(NCc3ccc(C(=O)NCc4ccccc4)cc3)c(=O)c2=O)CC1 -4%
CNC(=O)c1ccc(NC(=O)c2cccc(C(F)(F)F)c2)cc1 -1.3%
Nc1ccc(OCC(O)C[n+]2ccc(CCS(=O)(=O)[O-])cc2)cc1 (stereo not drawn) 5.66%
Cc1cccc2c1N(CCOc1ccccc1)C(=O)C2=O -14.8%
CN1C(=O)/C(=C\c2ccc(-c3ccccc3)o2)SC1=S 4.38%
C/C(=N\NC(=O)c1cccc(N2CCCC2=O)c1)c1ccc(N)cc1 0.376%
CC(C)(C)Nc1c(-c2cccs2)nc2ccccn12 5.51%
Cc1csc(-c2coc3cc(O[C@@H]4O[C@H](CO)[C@@H](O)[C@@H](O)[C@H]4O)ccc3c2=O)n1 -1.54%
c1ccc2c(c1)CSc1sccc1C2=C1CCNCC1 7.6%
CC(=O)CC(c1ccccc1)C1C(=O)Oc2ccccc2C1=O (stereo not drawn) -1.34%
COC(=O)C1=C(C(=O)OC)[C@@H]2N(Cc3ccccc3)c3ccccc3[C@@]23C[C@@H](C(=O)OC)N(S(=O)(=O)c2ccc(C(F)(F)F)cc2)C3=N1 -8.58%
O=C(NCCN1CCOCC1)c1ccc2c(c1)N(Cc1ccc(Cl)cc1)CCS2 19.9%
C/C=C(\C)C(=O)OC1C(OC(=O)C2(C)OC2C)c2cc3ccc(=O)oc3cc2OC1(C)C (stereo not drawn) -3.44%
CNC(=S)N1CCC(NC(=O)C(Cc2ccc(F)cc2)NC(C)=O)CC1 (stereo not drawn) 2.08%
Cc1oc2cc([N+](=O)[O-])c(O)c([N+](=O)[O-])c2c1C(=O)c1ccc(Br)cc1 0.458%
CCc1ccc(NC(=O)C(=O)N/N=C(\C)CC(=O)NCCOC)cc1 3.4% [at 21.1 µM]
CCOc1ccc(NC(=O)c2ccc(CSc3nnnn3C)cc2)cc1 5.27%
COC(=O)C1=C(C(=O)OC)[C@@H]2Nc3ccccc3[C@@]23C[C@@H](C(=O)OC)N(S(=O)(=O)c2ccc([N+](=O)[O-])cc2)C3=N1 -1.19%
COc1ccc(Nc2ncnc3ccc(OC)cc23)cc1 -4.49%
C[N+]1(CC(O)COc2ccccc2)CCN(C(=O)c2ccc([N+](=O)[O-])cc2)CC1 (stereo not drawn) -12.9%
C/C=C(\C)C(=O)O[C@H]1CC(C)=C2C(=O)C=C(C)C2[C@@H]2OC(=O)[C@@](C)(OC(=O)C=C(C)C)C21 (stereo partly drawn) 0.518%
Cc1nc(SCc2ccc(F)cc2)c([N+](=O)[O-])[nH]1 -11%
C=CCN1C(=O)C(Cc2ccc(OCC)cc2)SC1=Nc1ccc(C(=O)O)cc1 (stereo not drawn) -0.326%
Cc1ccc(C)c(-n2nnnc2SCC(=O)c2c(N)n(C)c(=O)n(C)c2=O)c1 7.01%
COc1ccc2c(c1)O[C@@H](c1ccc3c(c1)OCO3)[C@H](OC(=O)NCc1ccco1)C2=O -8.2%
Cc1cn(C2OC[C@@H](O)[C@@H]2CO)c(=O)[nH]c1=O (stereo partly drawn) -5.03%
Brc1ccc(C2=NCCC(c3ccccc3)O2)cc1 (stereo not drawn) -0.0967%
C[C@@H]1C(c2ccc(F)cc2)=NN(c2ccc(Br)cc2)[C@H]1C(=O)N1CCOC1=O 1.05%
Cc1csc(SCC(=O)Nc2sccc2C#N)n1 1.25%
COC(=O)c1ccc(S(=O)(=O)N(CCO)Cc2ccccc2)n1C 1.9%
Nc1nc(C23CC4CC(CC(C4)C2)C3)cs1 -0.438%
CN(CCc1cn[nH]c1)C(=O)CC1C(=O)NCCN1Cc1cccc(Oc2ccccc2)c1 (stereo not drawn) 7.92%
Cc1cc(C)nc(SC2CCCCC2NS(=O)(=O)c2ccc(Cl)cc2)n1 (stereo not drawn) -10.7%
Cc1ccc(S(=O)(=O)N2CCC(C(=O)OCC(=O)N3CC(=O)Nc4ccccc43)CC2)cc1 -0.506%
Cc1ccc(C2CC(c3cccc(NS(C)(=O)=O)c3)=NN2S(C)(=O)=O)cc1 (stereo not drawn) 10.3%
CCOC(=O)C1=C(C)c2ccccc2OC1(C)C(=O)OCC (stereo not drawn) -6.68%
Cc1cccc(NC(=S)NCc2ccc3[nH]c4c(c3c2)CCCC4)c1 -1.22%
COc1ccc(-c2c(C)cc3oc(=O)cc(-c4ccccc4)c3c2C)cc1OC -21.7%
OC[C@H]1O[C@@H](n2cnc3c(NC4CCCC4)ncnc32)[C@H](O)[C@H]1O 0.0639%
COC1(C2=NCCN2)COc2ccccc2O1 (stereo not drawn) -0.194%
COC(C)C(C(=O)OCC1=CCN2CC[C@H](O)[C@@H]12)C(C)C (stereo partly drawn) -7.37%
COc1ccc(-c2nc3c(c4c2C[C@H](c2ccccc2)OC4)CN(C(=O)c2ccco2)CC3)c(C)c1 9.81%
CCn1c(SCC(=O)Nc2ccc(C)cc2)nc2nc3c(cc2c1=O)CCCC3 0.427%
Cc1cc(N)n(-c2ccc(S(=O)(=O)N3CCCC3)cc2[N+](=O)[O-])n1 8.19%
Cc1cc(Cl)ccc1OCc1nc(-c2ccncc2)no1 -7.26%
CC(C)(C)NS(=O)(=O)CC12CCC(CC1=O)C2(C)C (stereo not drawn) -2.78%
CCn1c(SCc2ccccc2)nc2c(c1=O)SCC2 -18.3%
COc1ccc(-c2nc3c(c4c2C[C@H](c2ccccc2)OC4)CN(C(=O)C2CC2)CC3)c(C)c1 -7.05%
C=CCN1c2ccccc2[C@]23C[C@@H](C(=O)OC)N(S(=O)(=O)c4ccc([N+](=O)[O-])cc4)C2=NC(C(=O)OC)=C(C(=O)OC)[C@H]13 -4.09%
O=C(CSc1cccc[n+]1[O-])c1ccc(Cl)cc1 3.17%
O=C(NCc1cccnc1)c1cnc2ccccc2n1 1.77%
CCCCS(=O)(=O)N1C2=NC(C(=O)OC)=C(C(=O)OC)[C@@H]3N(Cc4ccccc4)c4ccccc4[C@]23C[C@H]1C(=O)OC 7.1%
Nn1c(SCC(=O)Nc2nccs2)nncc1=O -6.09%
O=c1[nH]c(SCc2cccc(F)c2)nc2ccccc12 0.781%
COc1ccc(/C=N/OCC(=O)N(Cc2ccccc2)c2ccccc2C(=O)O)cc1 -13.4%
O=C(COc1cccc(F)c1)Oc1ccc(C(=O)c2ccccc2)cc1 1.38%
COc1ccc(-c2nc3c(c4c2C[C@H](c2ccccc2)OC4)CN(S(=O)(=O)c2c(C)noc2C)CC3)c(C)c1 11.4%
